Assay results as given in the supplement of paper PMC7866885, “A novel bicyclic 2,4-diaminopyrimidine inhibitor of Streptococcus suis dihydrofolate reductase” (PeerJ, 2021).
± gives the standard deviation.

Each compound was assayed on Streptococcus suis HE06 (assay: percent growth relative to DMSO control; higher = less growth inhibition). Conditions: 10 µM; incubation time 18 h.
Procedure: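 CLSI broth microdilution: 5x10^4 CFU of Streptococcus suis (strain P1/7 or HE06) incubated with 10 µM Pathogen Box compound in cation-adjusted Mueller Hinton broth, 37 °C, 5% CO2, 18 h. Growth read as OD600 and expressed as percent of the DMSO-treated control (100%); mean ± SD of three independent experiments.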

Structure (SMILES)	percent growth
OCCc1ccc(Nc2nccc(-c3nnc4ccccn34)n2)cc1	92.9 ± 6.6%
CCCn1nnc(NC(=O)COc2ccc(C3CCCCC3)cc2)n1	115.2 ± 1%
Cc1ccc2cc(C3NC(=O)c4ccccc4N3)c(Cl)nc2c1 (centres undefined)	72.4 ± 16%
CC1COC2(CCN(c3nc(=O)c4cc(C(F)(F)F)cc([N+](=O)[O-])c4s3)CC2)O1 (centres undefined)	80.1 ± 1.6%
CC(C)(C)OC(=O)N1CCN(c2cc(-c3ccc(Oc4ccccc4)cc3)n[nH]2)CC1	89.6 ± 5.8%
NCC(=O)N1CCn2c(nc(-c3ccccc3)c2Nc2ccc3c(c2)OCO3)C1	97.6 ± 33%
CNc1snc(C)c1C(=O)NCCOc1ccc(OC)cc1	102 ± 22%
CC(C)(C)C1CCC(CC2=C(O)C(=O)c3ccccc3C2=O)CC1 (centres undefined)	17.3 ± 28%
CC(C)NCC(=O)Nc1cccc(C(=O)Nc2cccc(C(F)(F)F)c2)c1	104 ± 4.8%
C[C@@H]1[C@H](O)[C@@H](C)/C=C/C=C/C=C/C=C/C=C/C=C/C=C/[C@H](O[C@@H]2O[C@H](C)[C@@H](O)[C@H](N)[C@@H]2O)C[C@@H]2O[C@](O)(C[C@@H](O)C[C@@H](O)[C@H](O)CC[C@@H](O)C[C@@H](O)CC(=O)O[C@H]1C)C[C@H](O)[C@H]2C(=O)O	97.2 ± 8.6%
OC[C@H]1O[C@@H](n2c3ccc(Cl)cc3c3c(-c4cc5ccccc5o4)ncnc32)C(O)[C@H]1O (some centres undefined)	93 ± 20%
COc1nc2ccc(Br)cc2cc1[C@@H](c1ccccc1)[C@@](O)(CCN(C)C)c1cccc2ccccc12	59.8 ± 13%
O=C(Nc1ccc(N2CCNCC2)cc1)c1ccn2ncc(-c3cccc(Cl)c3)c2n1	98.9 ± 27%
O=C1N(Cc2cc3ccccc3s2)CC2CN(Cc3ccccc3)CCN12 (centres undefined)	82.2 ± 8%
